L3MBTL1 inh: inhibitors of human L3MBTL1; Q9Y468; AlphaScreen L3MBTL1–H3K9me1 peptide binding; Potency, µM (titrated, usually from 57.1 µM), for the others: at the top dose activity, negative = inhibition, most hits filed as inhibitors; 230,000 tested, 0.66% active; AID 485360; also: % is scaled to controls: 0 for no effect and ±100 for the full control effect; nearly all actives have a fitted effect of over 60% in size
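L3MBTL1 50 nM + b-AHA-H3(1-15)K9me1 75 nM, 30 min RT; compound added, 30 min RT; streptavidin donor/Ni-chelate acceptor beads 10 ug/mL each final, 30 min RT dark; AlphaScreen read.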
Pol beta inh: blocks human DNA polymerase beta activity. Potency, µM (highest dose often 114 µM), for the others: top-dose activity change, negative = inhibition, usual class: inhibitors. P06746. Pol beta primer extension/strand displacement, fluorescence kinetic. 340,000 tested, 1.3% active; also: % is scaled to controls: 0 for no effect and ±100 for the full control effect
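Reaction started by 50 nM substrate onto compound-treated Pol beta (10 nM, 15 min preincubation, room temperature); plates read at 0 min and 10 min. Normalized concentration-effect data fitted by four-parameter Hill equation.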
POLK inh: inhibitors of human DNA polymerase kappa | AID 588579 | 400,000 tested, 0.53% active | purified Pol kappa, fluorescent DNA synthesis assay, 10 min | Q9UBT6 | Potency, µM (highest dose often 107 µM), without a hit: at the highest dose activity, negative = inhibition, most hits filed as inhibitors; also: % is scaled to controls: 0 for no effect and ±100 for the full control effect
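Inhibition of 10 nM Pol kappa is measured by a fluorescent read-out at 0 and 10 min following addition of 50 nM substrate (final), with a 15-min room-temperature compound preincubation.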
POLH inh: DNA polymerase eta (human) inhibition; recombinant Pol eta, fluorescent DNA replication assay; Potency, µM (titrated, usually from 114 µM), for inactives: at the highest dose activity change, negative = inhibition, actives largely listed as inhibitors; 390,000 tested, 1.2% active; also: % is scaled to controls: 0 for no effect and ±100 for the full control effect
Target sequence (Q9Y253 whole entry, looked up): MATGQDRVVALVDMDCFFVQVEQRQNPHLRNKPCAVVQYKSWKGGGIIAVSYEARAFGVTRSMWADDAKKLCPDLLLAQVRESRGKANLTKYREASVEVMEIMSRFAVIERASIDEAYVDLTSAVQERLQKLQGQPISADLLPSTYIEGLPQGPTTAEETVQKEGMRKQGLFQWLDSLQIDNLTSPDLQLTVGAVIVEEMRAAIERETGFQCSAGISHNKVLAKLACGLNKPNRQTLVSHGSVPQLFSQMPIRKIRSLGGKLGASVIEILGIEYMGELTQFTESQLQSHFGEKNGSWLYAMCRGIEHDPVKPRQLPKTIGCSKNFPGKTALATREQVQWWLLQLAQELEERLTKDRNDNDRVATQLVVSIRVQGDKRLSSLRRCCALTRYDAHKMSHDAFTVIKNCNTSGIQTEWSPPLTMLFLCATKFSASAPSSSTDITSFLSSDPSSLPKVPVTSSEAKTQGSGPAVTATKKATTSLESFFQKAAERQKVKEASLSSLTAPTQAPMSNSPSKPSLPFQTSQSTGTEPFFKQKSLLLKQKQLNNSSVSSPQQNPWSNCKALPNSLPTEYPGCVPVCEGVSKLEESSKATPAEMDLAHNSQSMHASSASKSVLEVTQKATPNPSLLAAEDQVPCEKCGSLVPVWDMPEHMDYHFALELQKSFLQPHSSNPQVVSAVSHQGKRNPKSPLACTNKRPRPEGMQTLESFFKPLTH
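Pol eta at 10 nM preincubated with compounds 15 min at room temperature; reaction started with fluorescent substrate (50 nM final) and read kinetically at 0 and 10 min.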
POLI inh: DNA polymerase iota (human) inhibition; 390,000 tested, 1% active; Q9UNA4; Pol iota fluorescent replication assay, 10 min; Potency, µM (doses to about 115 µM), for the others: top-dose activity, negative = inhibition, actives largely listed as inhibitors; AID 588590
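Pol iota at 10 nM preincubated 15 min with compounds at room temperature; reaction started with fluorescent substrate, 50 nM final. Fluorescence read kinetically at 0 and 10 min; buffer-only wells as negative control.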
The depositor's hits bear a star; ? = inconclusive; . = no result shown; ! = a repeat was not active; [ ] = another dose, or the depositor's remark. In the library only some 2.4% were active in any assay of this set; here they are far more common. Calls follow the shape of the dose curve; as a rule, active = well fitted curve in the direction sought with a large enough effect; inconclusive = small, poorly fitted or top-dose-only effect, or another doubt; inactive = no such curve, though single readings can be large; an effect the other way counts as inactive or inconclusive. Potency is read from the fitted curve at half-maximal effect.

SMILES	L3MBTL1 inh	Pol beta inh	POLK inh	POLH inh	POLI inh
Cc1ccc(C(=O)/C=C/N(C)C)o1	2%	5%	0%	-17%	37%
CN1C2CCC1/C(=C\c1ccc(F)cc1)C(=O)/C2=C/c1ccc(F)cc1	-14%	-1%	0%	-5%	11%
COc1ccc2c(COC(=O)c3ccc(C)c(S(=O)(=O)N4CCOCC4)c3)cc(=O)oc2c1	.	.	-8%	14µM*	?
O=C(NN1C(=O)/C(=C/C=C/c2ccccc2)SC1=S)c1ccncc1	.	-12%	-8%	-7%	?
CCc1nn2c(=O)cc(COc3ccc(NC(=O)c4ccco4)cc3)nc2s1	.	-21%	-22%	-10%	71µM*
Cc1ccc(C(=O)Nc2nnc(SCc3cc(=O)c4c(C)ccc(C)c4[nH]3)s2)cc1	.	50µM*	-1%[60.1 µM]	-10%	?
O=C(CCCN1C(=O)/C(=C/c2cccs2)SC1=S)NNC(=O)c1ccncc1	1%	25µM*	-6%	?	?
CC1=C(c2ccc(C)c(C)c2)S(=O)(=O)N=C1N1CCC(C(=O)NCCc2ccco2)CC1	.	7%	-8%	.	23%
COc1cccc(CNC(=O)c2nnn(CC(=O)Nc3ccc(C)c(C)c3)c2N)c1	-3%	25µM*	-17%	?	?
C=Cc1ccc(Cn2c(C(=O)O)c(CNC3CCCCC3)c3ccc(OC)cc32)cc1	.	35µM*	-22%	?	?
COc1cc2c(cc1OC)C(c1ccccc1)=NCC2	-1%	28%	-6%	-6%	157%
O=S(=O)(Nc1nc2ccccc2nc1N1CCN(CCO)CC1)c1cc(F)ccc1F	27%	.	1%	-5%	-25%
O=C(NNC(=O)C1[C@H]2CCCC[C@@H]12)c1ccc(=O)oc1 (some centres not stated)	-24%	79µM*	?	?	22µM*
Cc1ccc(S(=O)(=O)Nc2ccc(Nc3ccccc3)cc2)cc1	-14%	-5%	1%	-20%	35%
O=C(Nc1ccc(Cl)cc1)Nc1nnc(-c2ccncc2)s1	6%	-13%	-3%	?	13%
CCC(=O)Oc1ccc2c(c1)O/C(=C\c1ccco1)C2=O	-10%	?	?	?	?
COC(=O)c1ccc(COc2ccc3ccc(=O)oc3c2)o1	.	-3%	4%	-13%	8%
Cc1cc(-c2csc(N)n2)c(C)n1Cc1ccco1	.	-1%	10µM*	1%	?
COC(=O)c1cc(CNC(=O)Cc2ccsc2)ccc1OC	.	14%	3%	-15%	3%
CC(/C=N/NC(=O)Cc1cccn1C)=C\c1ccco1	-25%	?	?	?	45µM*
O=C(NN1C(=O)/C(=C/c2cc([N+](=O)[O-])ccc2O)SC1=S)c1ccccc1O	4.5µM*	.	.	.	.
O=S(=O)(c1ccc2ccccc2c1)N1CCOCC1	.	0%	1%	-4%	18%
O=C(C1CCCCC1)N1CCCc2ccccc21	.	89µM*	-4%	-19%	14%
CCCC(=O)N(c1ccc2oc3c(c2c1)CCCC3)S(=O)(=O)c1ccc(CC)cc1	.	0%	-19%	-7%	11%
c1ccc2oc(NC3=NCN(CC4CCCO4)CN3)nc2c1 (configuration not stated)	.	4%	2%	-9%	-2%
SMILES	L3MBTL1 inh	Pol beta inh	POLK inh	POLH inh	POLI inh
Cc1ccc(C(=O)Nc2ccc3c4c(cccc24)CC3)cc1[N+](=O)[O-]	-7%	-15%	-11%	-13%	0%
CC(C)Cn1c(N)c(C(=O)COC(=O)C2CCCCC2)c(=O)n(C)c1=O	2%	0%	-10%	-14%	23%
COc1cccc(CN(C)CC(=O)NC(=O)NCc2ccco2)c1	-3%[11.4 µM]	16µM*	?	18µM*	35µM*
O=C(CSc1nc2ccsc2c(=O)n1CC1CCC(C(=O)O)CC1)c1ccc(F)cc1 (configuration not stated)	.	5%	1%	?	-21%
COCCNC(=O)c1cc(-c2cccnc2)nc2ccc(Br)cc12	.	-1%	-5%	6%	18%
Cc1ccc(N(CC(=O)N2CC(=O)Nc3ccccc32)S(=O)(=O)c2ccc3c(c2)OCCO3)cc1	-4%	-1%	-11%	-9%	79µM*
COc1ccc(C(CC(=O)N2CCCC2)c2c(OC)cc(OC)c3ccc(=O)oc23)cc1 (configuration not stated)	.	-24%	-17%	0%	-26%
Cc1ccc(C2C(C#N)=C(N)SC(N)=C2C#N)c(C)c1	-23%	-7%	-7%	9%	25µM*
